Source: the supplement of paper PMC6555819

These sequences were tested on PPARg:RXRa 90nM:30nM, anti-RXR (NR concentration 90 nM, RXRa partner concentration 30 nM) (assay: PBM binding z-score (relative to random genomic background probes); higher = stronger binding; sequences stand for … in GC…GCGATTGACAGCGTAGAATGAAGG).
Procedure, shortened: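 Probes were double-stranded and carried 34-nt variable regions with direct-repeat seeds, single-nucleotide variants, half-site ablations and random human genomic background sequences, printed on custom Agilent 4×180K protein-binding microarrays. Arrays were incubated 1 h with ligand-free nuclear receptor dimers in PBS pH 7.4, 2% milk, 0.02% Triton X-100, 1 mM DTT, 0.2 mg/mL BSA and 0.4 mg/ml salmon testes DNA. Antibodies against each partner (one per run) detected binding, and scanned fluorescence was regression-normalized. Binding z-scores use the random background probes as reference.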

Sequence	PBM binding z-score
CGAACTAGGTCAGAACATGACAGTGAAGGATGAT	3.4
TTACCAAGGTGAGCCGAGGTCGTTGATCCAACTC	0.541
CAAACTAGGTCACCGGAAGGTCAACGTCCGCATG	7.83
CCTACTGGGCCACGAAAAGTCATTGATTCAGTGA	0.689
AATACAGGGTCATCGTAGACCAGAGTACGCACAG	4.84
CCTTACGGGTCACTCCAGGCTATAGCATCGGAGT	1.9
CCACACAGGTGAAAGGTAACTCAGTCTGGTACGC	5.21
TCCGACAGGTGAAGGTAACTCAGGTACGCAGTCG	1.34
ATCGATAGGTCGACGAGGTGAGTATACACCGTTT	0.349
TAGCCTAGGTCATGCAGGCCAGTATAGTGTCGGC	1.34
CGTCCAACGTCAGAGAGGTCAGTGAATGCCGAGT	-0.194
CCCTACGGGTCACTGACAGGTTATAGCATTTGGA	2.43
AGAATGAGGTTACCAAACATCAGGGAAACGCTTG	1.8
CCTACTGGGCCATTCAGAGGTGATTGATCATATG	0.119
CCTACCAGGCCAGGGTCACTCAAGCATTTCGCTT	0.539
CGAACTAGGTCATCCAGGACAATGAATACATTGA	6.1
ACTAGTTGGTGAGCTGAGGTCACACACAATTCGG	1.3
CGTCCAAGCTCAAAGGTCAGTGAAGAGATGACGG	3.97
